Bioassay records: PubChem, National Center for Advancing Translational Sciences (NCATS)
AmpC detergent: blocks E. coli AmpC beta-lactamase in detergent assay; P00811; AmpC hydrolysis of nitrocefin, absorbance 480 nm, 0.01% Triton; Potency, µM (highest dose often 114 µM), for the others: at the highest dose activity change, negative = inhibition, hits mostly inhibitors; 0.041% of 370,000 active;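 further: 0% = no-compound wells and -100% = no-enzyme wells; nearly all actives have a fitted effect of over 25% in size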
Target sequence (P00811 whole entry, looked up): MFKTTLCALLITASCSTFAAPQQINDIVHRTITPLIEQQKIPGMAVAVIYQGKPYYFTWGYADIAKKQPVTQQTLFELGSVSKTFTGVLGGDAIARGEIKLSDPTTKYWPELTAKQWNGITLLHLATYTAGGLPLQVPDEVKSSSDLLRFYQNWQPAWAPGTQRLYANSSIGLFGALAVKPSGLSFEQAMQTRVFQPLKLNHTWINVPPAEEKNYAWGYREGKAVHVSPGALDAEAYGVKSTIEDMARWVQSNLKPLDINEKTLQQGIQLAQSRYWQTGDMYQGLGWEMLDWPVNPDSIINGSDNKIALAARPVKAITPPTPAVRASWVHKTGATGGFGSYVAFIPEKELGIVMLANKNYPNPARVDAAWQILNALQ
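20 mM phosphate pH 7.0 + 0.01% (detergent screen) or 0.0001% Triton X-100; 5.3 nM AmpC reagent; cpd preinc 15 min RT; nitrocefin (800 uM stock) to start; A480 q20 s × 4 min; Activity was normalised to no-enzyme and no-compound control wells.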
Sm TGR inh: S. mansoni TGR enzyme inhibition; Q962Y6; purified TGR, DTNB reduction, TNB absorbance 405 nm; Potency, µM (highest dose often 114 µM), for inactives: at the top dose activity change, negative = inhibition, most hits filed as inhibitors; 3% of 360,000 active; AID 485364; further: on the % scale 0 is the no-effect control and ±100 the full control effect; nearly all actives have a fitted effect of over 60% in size
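TGR 20 nM + NADPH 100 uM (dispensed conc.), cpd preinc 15 min RT; start with NADPH (500 uM addition) then DTNB (15 mM addition). Kinetic TNB absorbance, 405 nm filter. Four-parameter Hill fit across titration.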
Pf growth 96h: P. falciparum growth inhibition at 96 hours | AID 504834 | Potency, µM (doses to about 28.7 µM), inactives show at the highest dose activity change, negative = inhibition, hits mostly inhibitors | 6.9% of 320,000 active | P. falciparum luciferase reporter growth, 96 h; further: on the % scale 0 is the no-effect control and ±100 the full control effect
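Readout is luminescence from an integrated firefly luciferase in P. falciparum. Red cells, 2% hematocrit and 0.05% parasitemia final, were cultured with compound through two parasite generations (96 hours) at 37 C, 5% CO2.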
Pf growth 48h: P. falciparum growth inhibition at 48 hours (one generation); 5.9% of 310,000 active; Potency, µM (top dose mostly 28.7 µM), without a hit: at the highest dose activity change, negative = inhibition, actives largely listed as inhibitors; P. falciparum luciferase growth in erythrocytes, 48 h; AID 504832; further: on the % scale 0 is the no-effect control and ±100 the full control effect
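Luciferase-expressing P. falciparum in infected erythrocytes (2% hematocrit, 0.1% parasitemia final) in RPMI 1640/0.5% Albumax were exposed to compound for 48 hours at 37 C, 5% CO2; growth read as luminescence.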
SARS PLpro yeast: blocks SARS-CoV papain-like protease in a yeast assay; S. cerevisiae expressing SARS-CoV PLpro, growth rescue; Potency, µM (doses to about 32.9 µM), without a hit: at the top dose activity, positive = growth rescue, most hits filed as activators; 0.19% of 330,000 active; calls by dose curve; further: 0% is about no effect; nearly all actives have a fitted effect of over 55% in size
AmpC inh no detg: AmpC beta-lactamase inhibition without detergent. P00811. AmpC nitrocefin hydrolysis, absorbance 480 nm, 0.0001% Triton. Potency, µM (titrated, usually from 57.1 µM), for the others: top-dose activity change, negative = inhibition, usual class: inhibitors. 0.52% of 330,000 active. AID 485341;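 further: plate controls were no compound for no effect and no enzyme for full effect; nearly all actives have a fitted effect of over 20% in size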
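AmpC (5.3 nM in the dispensed reagent) in 20 mM phosphate pH 7.0 with 0.01% (detergent screen) or 0.0001% Triton X-100 was preincubated with compounds for 15 min at room temperature. Nitrocefin was then added from an 800 uM solution, and hydrolysis was followed at 480 nm.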
* hit, by the source's call; ? = inconclusive; · = no result shown; [ ] = dose if it differs, or a comment. The list is not random: actives were taken first. Their share in the collection is about 12%. Unless noted, the call rests on the fitted dose curve; in most records, active means well fitted curve in the direction sought with a large enough effect; inconclusive means small, poorly fitted or top-dose-only effect, or another doubt; inactive means no such curve, though single readings can be large; an effect the other way counts as inactive or inconclusive. Potency means the concentration at half of the fitted maximal effect.

SMILES	AmpC detergent	Sm TGR inh	Pf growth 96h	Pf growth 48h	SARS PLpro yeast	AmpC inh no detg
Cc1ccc(Cn2c(CNC(=O)Cc3cccc([N+](=O)[O-])c3)nc3cccnc32)cc1	-6%	0%	·	·	·	·
CCCCSc1nnc2n(CCc3ccccc3)c(=O)c3c4c(sc3n12)COC(C)(C)C4	?	1%	1.7µM*	-6%	0%	-9%
CCN(CC)CCn1c2c(c(SCC(=O)Nc3cccc(C(C)=O)c3)nc1=O)CCCC2	1%	45µM*	?	?	3%	54%
CN1C=CC(=CC=C2C=CC(=O)C=C2)C=C1	-8%	-20%	1.9µM*	4.7µM*	-1%	-24%
COc1cc(OC)cc(-c2c(C#Cc3ccsc3)c3cc(-c4ccc5cc[nH]c5c4)ccc3n2C)c1	-7%	25µM*	1.9µM*	?	0%	-31%
C=CCN1CC[C@]23CCCCC2[C@H]1Cc1ccc(O)cc13 (some centres not stated)	·	·	15µM*	?	·	·
Fc1cccc(NC(=S)NNc2c3ccccc3nc3ccccc23)c1	-2%	-10%	1%	2.1µM*	0%	-28%
Cn1nc(C(F)(F)F)c(-c2cccc(C(F)(F)F)c2)c1NC(=O)c1ccco1	-4%	3%	-20%	?	-4%	60%
Cc1ccc(SCC(=O)NCc2ccco2)cc1	1%	?	?	?	-18%	-30%
Cc1cc(C)cc(NC(=S)NCc2cccnc2)c1	-9%	?	9%	18%	2%	-5%
CN1CCNC(=O)C1CC(=O)NCCc1ccccc1F (configuration not stated)	-7%	-3%	13µM*	43%	0%	34%
Cc1cc(C)cc(NC(=S)NC2CC3CCCC(C2)N3C2CC2)c1 (configuration not stated)	1%	·	0%	?	1%	-30%
C/C(=N\NC(=O)CN(c1ccccc1)S(C)(=O)=O)c1ccccc1O	3%	2%	?	12µM*	5%	-28%
COc1ccc(OC)c(Nc2ncnc3c2nc2n3CCCC2)c1	16%	3%	·	·	·	·
COCCNc1c2c(c(C#N)c3nc4ccccc4n13)CCCC2	-5%	-12%	?	1.7µM*	-1%	15%
CC12CCC3C(CC=C4CC(O)CCC43C)C1C/C(=C\c1ccccc1F)C2=O (configuration not stated)	-6%	-3%	5.9µM*	?	-27%	-2%
CC1CCN(C(=O)C2CCN(S(=O)(=O)c3ccc(-n4cnnn4)cc3)CC2)CC1	-4%	7%	3.7µM*	-1%	-2%	-9%
O=c1nc(N/N=C/c2ccccn2)cn[nH]1	5%	30%	-6%[1.15 µM]	1µM*	-25%	-16%
COc1ccc(CN2CC(=O)N3[C@H]4c5cc(C)ccc5OC[C@@H]4[C@H](c4ccccc4)[C@]3(C)C2=O)cc1	·	·	·	·	5%	29%
COc1cc(OC)cc(-c2c(C#Cc3ccsc3)c3cc(-c4ccc5c(c4)OCCO5)ccc3n2C)c1	5%	-23%	2.6µM*	?	0%	-22%
O=C1CC(c2ccc(O)cc2)Oc2cc(O)cc(O)c21 (configuration not stated)	-20%	-14%	26%	34%	1%	-30%
CCC(C)N1C(=O)c2ccccc2C1C(=O)NC1CCCCCC1 (configuration not stated)	2%	8%	?	0%	6%	0%
COc1ccc(-n2cc(CNCc3cccnc3)c(-c3cccc(F)c3)n2)cc1	1%	5%	?	13µM*	-3%	55%
O=C(O)/C=C/C(=O)Nc1ccc(O)cc1	-5%	?	10µM*	41%	-1%	-18%
CC(=O)Oc1ccc2c3c1OC1[C@@H](OC(C)=O)C=C[C@H]4[C@H](C2)N(C)CC[C@]314 (some centres not stated)	·	·	-8%	4%	·	·
SMILES	AmpC detergent	Sm TGR inh	Pf growth 96h	Pf growth 48h	SARS PLpro yeast	AmpC inh no detg
CCOC(=O)N1CCN(C(=O)CSc2nnc(-c3ccc(C)c(C)c3)o2)CC1	?	-2%	9.3µM*	·	2%	13%
CCOC(=O)Cn1nnnc1CN(Cc1cccs1)Cc1cc2cc(C)ccc2[nH]c1=O	0%	-6%	·	-15%	8%	40%
O=S(=O)(c1ccc2[nH]ccc2c1)N1CCCCCC1	-8%	7%	33%	-1%	-3%	-28%
Cc1ccc(NC(=O)/C(=C/c2cccs2)NC(=O)c2ccco2)cc1	5%	-2%	?	?	-2%	-16%
CC(=O)C(Cc1cccc(F)c1)(Cc1cccc(F)c1)C(C)=O	-6%	-8%	-43%[5.75 µM]	-4%	2%	-12%[2.29 µM]
CC(C)Oc1ccc(Cc2cnc(N)nc2N)cc1	0%	-2%	6.6µM*	·	-15%	-1%
O=C(C1CCC(=O)N(C2CC2)C1)N1CCC(Oc2cccc(C(F)(F)F)c2)CC1 (configuration not stated)	-3%	0%	37%	?	6%	236%
CCOC(=O)c1cn(Cc2cccc(Cl)c2)nn1	1%	-3%	-7%	15%	-3%	-2%
COC(=O)c1c(C(=O)c2ccc(Br)cc2)n(C)c2ccccc12	3%	-2%	?	13µM*	-3%	-41%
CCN(CC)S(=O)(=O)c1ccc(C(=O)NCCSc2c(-c3ccc(F)cc3)[nH]c3ccccc23)cc1	3%	-1%	·	·	·	·
COc1ccc(CN2CCC(CO)(CCOc3ccccc3)CC2)cc1C	9%	17%	4%	10µM*	1%	75%
